Screens: PubChem BioAssay, Sanford-Burnham Center for Chemical Genomics
Peg3 prom inh-1: Peg3 promoter activity inhibition; HeLa PEG-Prom luciferase reporter, luminescence, overnight; inhibition, % at 20 µM; 360,000 compounds, 1.7% hits;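 active = inhibition of at least 50% at 20 µM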
TWEAK Fn14 block: inhibitors of TWEAK-Fn14 interaction signaling | TWEAK-stimulated Fn14 reporter cells, luciferase luminescence, 8 h | inhibition, % at 10 µM | 360,000 compounds, 2% hits; in the data active = inhibition above about 50%
CF NFkB inh: inhibitors of cystic fibrosis induced NF-kB | KKLEB NF-kB-GFP reporter, PAF-induced, GFP fluorescence overnight | 360,000 compounds, 0.86% hits | inhibition, % at 5 µM;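 active = at least 50% inhibition at 5 µM, scaled per plate between neutral and stimulator controls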;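 note: PAF is a Pseudomonas aeruginosa culture filtrate used as stimulus; plate controls were PAF-stimulated DMSO wells for no effect and unstimulated DMSO wells for full effect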
TROY signal inh: inhibitors of TROY-dependent NF-kB signaling. Q293 LMP1-TROYcd NF-kB luciferase reporter, 4 h. inhibition, % at 10 µM. 360,000 compounds, 0.98% hits;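 active = compounds whose plate-normalised and pattern-corrected inhibition of the luciferase reporter signal at the single screening dose is 50% or more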
KKLEB tox: CF airway cell cytotoxicity counter-screen. KKLEB CF airway cells viability, ATPlite luminescence, overnight; stronger effect = lower value; cells stimulated with P. aeruginosa culture filtrate. activity change (cytotoxicity), % at 5 µM. 360,000 compounds, 0.36% hits;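 active = corrected activity change at or below -50% at 5 µM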
HIF-2a inh: inhibitors of HIF-2a; 360,000 compounds, 0.72% hits; inhibition, % at 18.8 µM; 786-0 RCC cells HIF-2a reporter, luciferase luminescence, overnight;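 active = inhibition of the luminescence signal of 40% or more relative to plate controls, in a single-dose primary screen at 18.75 µM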
Peg3 prom inh-2: Peg3 promoter inhibition confirmation; HeLa PEG-Prom luciferase reporter, luminescence, overnight; 1,300 compounds, 84% hits; inhibition, % at 20 µM; AID 602417; shares compounds with Peg3 prom inh-1;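 active = at 20 µM dose, 40% or more inhibition averaged across four replicates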
Starred values were filed as active, the others as inactive. This is a sample that favours compounds with a hit; in the whole collection about 4% have one here.

Results for CN(C)CCNc1ccc2ncn3c4ccc(O)cc4c(=O)c1c23 ?
Peg3 prom inh-1: 101*; TWEAK Fn14 block: 2; CF NFkB inh: 19; TROY signal inh: -38; KKLEB tox: -14; HIF-2a inh: 49*; Peg3 prom inh-2: 71*

Results for COc1ccc(N2CC(C(=O)N[C@@H](C)C(=O)NCc3ccccc3OC)CC2=O)cc1 (some centres undefined) ?
Peg3 prom inh-1: 1; TWEAK Fn14 block: 15; CF NFkB inh: 10; TROY signal inh: -21; KKLEB tox: -14; HIF-2a inh: 7

What do the screens show for `O=C(CSc1ccccc1)NC1CCCCCC1`?
Peg3 prom inh-1: -158; TWEAK Fn14 block: -14; CF NFkB inh: 18; TROY signal inh: -25; KKLEB tox: -9; HIF-2a inh: -171

Results for O=C(CN1CCN(S(=O)(=O)c2ccccc2)CC1)NC(=O)NCc1ccccc1 ?
Peg3 prom inh-1: 8; TWEAK Fn14 block: -7; CF NFkB inh: -3; TROY signal inh: -5; KKLEB tox: 9; HIF-2a inh: -2

Results for Cc1ccc(NC(=O)c2ccccc2)cc1 ?
Peg3 prom inh-1: -307; TWEAK Fn14 block: -2; CF NFkB inh: 12; TROY signal inh: -63; KKLEB tox: -17; HIF-2a inh: -225

Results for CC(C)c1ccc(/C=C2\SC(=O)N(CC(=O)NC3C=CS(=O)(=O)C3)C2=O)cc1 (centres undefined) ?
Peg3 prom inh-1: -18; TWEAK Fn14 block: 7; CF NFkB inh: -11; TROY signal inh: -14; KKLEB tox: 12; HIF-2a inh: -67

What do the screens show for `O=C(O)CN1C(=O)/C(=C\c2ccccc2OCc2ccccc2)SC1=S`?
Peg3 prom inh-1: 2; TWEAK Fn14 block: -5; CF NFkB inh: 4; TROY signal inh: 3; KKLEB tox: -1; HIF-2a inh: 2

How did Cc1cc(C)c2sc(N(CCCN(C)C)C(=O)c3ccc(S(=O)(=O)N4CCCc5ccccc54)cc3)nc2c1 do in these assays?
Peg3 prom inh-1: 102*; TWEAK Fn14 block: -48; CF NFkB inh: 26; TROY signal inh: -2; KKLEB tox: -27; HIF-2a inh: -22; Peg3 prom inh-2: 99*

Results for CC(C)C(=O)N=C1NC(=O)CS1 ?
Peg3 prom inh-1: 14; TWEAK Fn14 block: -4; CF NFkB inh: 8; TROY signal inh: 3; KKLEB tox: 1; HIF-2a inh: 19

What do the screens show for `COc1ccc(CNC(=O)c2cn(Cc3ccccc3OC)c(=O)s2)cc1`?
Peg3 prom inh-1: 18; TWEAK Fn14 block: -6; CF NFkB inh: 3; TROY signal inh: 11; KKLEB tox: -11; HIF-2a inh: -11

What do the screens show for `COc1cccc(-c2sc3ccc(OC)cc3c2-c2ccc(OCCN(C)C)cc2)c1`?
Peg3 prom inh-1: 100*; TWEAK Fn14 block: -40; CF NFkB inh: 38; TROY signal inh: 22; KKLEB tox: -20; HIF-2a inh: -5; Peg3 prom inh-2: 71*

How did CN1CCC2(CC1)N=C(c1ccc(F)cc1)C(=S)N2C(=O)c1ccc(C(C)(C)C)cc1 do in these assays?
Peg3 prom inh-1: 70*; TWEAK Fn14 block: 21; CF NFkB inh: 1; TROY signal inh: 19; KKLEB tox: 0; HIF-2a inh: -12; Peg3 prom inh-2: 84*

How did COc1ccc2sc(-c3ccccc3OC)c(-c3ccc(OC)nc3)c2c1 do in these assays?
Peg3 prom inh-1: -67; TWEAK Fn14 block: -6; CF NFkB inh: -18; TROY signal inh: -27; KKLEB tox: 14; HIF-2a inh: -128

Results for CC(C)N(C(=O)[C@H]1CC(CC(=O)NCc2cccc(C(F)(F)F)c2)C(=O)N2CCc3c([nH]c4ccccc34)[C@]12C)C(C)C (some centres undefined) ?
Peg3 prom inh-1: 68*; TWEAK Fn14 block: 39; CF NFkB inh: 24; TROY signal inh: 23; KKLEB tox: -11; HIF-2a inh: 10; Peg3 prom inh-2: 22

How did COc1cccc(/C=N/NC(=O)c2c(-c3ccccc3)noc2C)c1O do in these assays?
Peg3 prom inh-1: 55*; TWEAK Fn14 block: -42; CF NFkB inh: 7; TROY signal inh: 12; KKLEB tox: -11; HIF-2a inh: -7; Peg3 prom inh-2: 56*

Results for CCCCCCCCCCCCCC(=O)NO ?
Peg3 prom inh-1: -36; TWEAK Fn14 block: -63; CF NFkB inh: 1; TROY signal inh: -49; KKLEB tox: -5; HIF-2a inh: -8

How did O=C(C[C@H]1C[C@H](C(=O)N2CCCCC2)[C@@]2(CCc3ccccc3)c3[nH]c4ccc(Cl)cc4c3CCN2C1=O)NCCN1CCOCC1 do in these assays?
Peg3 prom inh-1: 80*; TWEAK Fn14 block: 15; CF NFkB inh: 19; TROY signal inh: 5; KKLEB tox: -10; HIF-2a inh: 10; Peg3 prom inh-2: -2

Results for COc1cc(C(C)=NNC(=O)c2ccncc2)ccc1O ?
Peg3 prom inh-1: -10; TWEAK Fn14 block: 25; CF NFkB inh: 22; TROY signal inh: -23; KKLEB tox: -2; HIF-2a inh: 5

How did CN(C)CCNc1ncnc2c1ncn2[C@H]1CN(Cc2ccc(-c3ccccc3)cc2)C[C@@H](CO)O1 do in these assays?
Peg3 prom inh-1: 80*; TWEAK Fn14 block: 12; CF NFkB inh: 10; TROY signal inh: 14; KKLEB tox: -5; HIF-2a inh: -3; Peg3 prom inh-2: 75*

How did CCCCN(Cc1ccccc1)c1ncnc2nc[nH]c12 do in these assays?
Peg3 prom inh-1: -213; TWEAK Fn14 block: -12; CF NFkB inh: 31; TROY signal inh: -19; KKLEB tox: 5; HIF-2a inh: -142

Results for COc1ccc(CCNc2ccc(C(CC(N)=O)NC(=O)c3ccc(Br)cc3)cc2[N+](=O)[O-])cc1 (centres undefined) ?
Peg3 prom inh-1: 69*; TWEAK Fn14 block: -34; CF NFkB inh: 6; TROY signal inh: 25; KKLEB tox: -19; HIF-2a inh: 20; Peg3 prom inh-2: 19

What do the screens show for `COC(=O)c1ccc(-c2nc(O)c(C)s2)cc1`?
Peg3 prom inh-1: -3; TWEAK Fn14 block: 6; CF NFkB inh: -12; TROY signal inh: 3; KKLEB tox: 6; HIF-2a inh: -11

How did CN(C)CC1CCC/C(=C\c2ccc(OC(=O)/C=C/c3ccccc3)cc2)C1=O (centres undefined) do in these assays?
Peg3 prom inh-1: 101*; TWEAK Fn14 block: -10; CF NFkB inh: -5; TROY signal inh: 3; KKLEB tox: -1; HIF-2a inh: -11; Peg3 prom inh-2: 100*

Results for CN(C)CCCN(C(=O)c1ccc2c(c1)OCCO2)c1nc2ccc(Cl)cc2s1 ?
Peg3 prom inh-1: -11; TWEAK Fn14 block: 18; CF NFkB inh: 16; TROY signal inh: 38; KKLEB tox: -10; HIF-2a inh: -196

How did COc1cc(NC(=O)c2cccs2)c(C(=O)OCC(=O)c2cc(C)n(-c3ccccc3)c2C)cc1OC do in these assays?
Peg3 prom inh-1: 59*; TWEAK Fn14 block: 15; CF NFkB inh: 15; TROY signal inh: -32; KKLEB tox: -11; HIF-2a inh: 23; Peg3 prom inh-2: 83*
